Results filed as inconclusive are left out. The source made the active and inactive calls. The calls were made as follows: active = hit-call score of the fitted dose curve at least 0.9, where 1 is the maximum; inconclusive = response in the unintended direction; inactive = score below 0.9.

Sequence of human Interleukin-1 Receptor-Associated Kinase 4 (IRAK4), IRAK4 (gene 51135) (Q9NWZ3 whole entry, looked up): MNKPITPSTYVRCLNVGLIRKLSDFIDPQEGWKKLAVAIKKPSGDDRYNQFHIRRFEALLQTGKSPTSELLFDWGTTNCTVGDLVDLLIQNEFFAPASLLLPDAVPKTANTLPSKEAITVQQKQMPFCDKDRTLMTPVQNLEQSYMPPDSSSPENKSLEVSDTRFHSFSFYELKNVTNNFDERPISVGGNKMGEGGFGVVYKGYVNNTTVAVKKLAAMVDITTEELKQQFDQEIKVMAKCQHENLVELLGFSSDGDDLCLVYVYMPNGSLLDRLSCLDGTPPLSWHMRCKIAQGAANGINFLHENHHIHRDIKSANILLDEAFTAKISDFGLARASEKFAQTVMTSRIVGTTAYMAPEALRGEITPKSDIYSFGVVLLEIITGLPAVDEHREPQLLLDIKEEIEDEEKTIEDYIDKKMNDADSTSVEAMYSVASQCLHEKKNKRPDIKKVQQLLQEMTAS

This test has as its target human Interleukin-1 Receptor-Associated Kinase 4 (IRAK4), IRAK4 (gene 51135) (UniProt Q9NWZ3). Put plainly: NVS_ENZ_hIRAK4: NovaScreen (NVS) Enzymatic Assay for human Interleukin-1 Receptor-Associated Kinase 4 (IRAK4). The method, then:
NVS_ENZ_hIRAK4 is a biochemical, single-readout assay that uses extracted gene-proteins in a cell-free assay. Measurements were taken 1 hour after chemical dosing in a 384-well plate.NVS_ENZ_hIRAK4 is one of one assay component(s) measured or calculated from the NVS_ENZ_hIRAK4 assay. It is designed to make measurements of enzyme activity, a form of enzyme reporter, as detected with fluorescence intensity signals by Fluorescence and electrophoretic mobility shift technology.Data from the assay component NVS_ENZ_hIRAK4 was analyzed into 1 assay endpoint. This assay endpoint, NVS_ENZ_hIRAK4, was analyzed in the positive analysis fitting direction relative to DMSO as the negative control and baseline of activity. Using a type of enzyme reporter, loss-of-signal activity can be used to understand changes in the enzymatic activity as they relate to the gene IRAK4. Furthermore, this assay endpoint can be referred to as a primary readout, because this assay has produced […] where this one serves a enzymatic activity function. To generalize the intended target to other relatable targets, this assay endpoint is annotated to the kinase intended target family, where the subfamily is […].
Binding assays used specific radioligands (tritiated, iodinated) with non-radioactive competitive displacement ligands in agonist or antagonist protocols (as indicated) and various reference compounds and inhibitors to titrate specific binding to receptors and transporters. Most enzyme assays (CYPs, kinases, phosphatases, proteases, HDACs) used recombinant protein and specific substrates (fluorescence mostly, some colorimetric and radioactive) and inhibitors, followed by a biochemical separation of substrate and product. All assays for the biochemical HTS were initially run in duplicate at a single concentration (10 uM for CYP450 assays and 25 uM for all others). Assay-chemical combinations meeting a pre-defined threshold (e.g., 30% inhibition and other criteria defined below) were then run in singleton concentration-response format with maximum concentration of 20 uM for CYPs and 50 uM for all others. Each assay was run with positive and negative controls, and concurrent controls on every plate. The follow-up (secondary) screen tested active chemical-pairs in concentration series, as well as a few additional assays not tested in the primary screen, some selected negative inactives, and several cases re-run in the concentration series for confirmatory purposes.
In the case of `CCCCNC(=O)OCC#CI`, the outcome was inactive.

As to `COP(=S)(OC)Oc1ccc([N+](=O)[O-])cc1`, the call was inactive.

`CNC(=S)S`: the compound was called inactive.

`Cc1ccc(N=CN(C)C=Nc2ccc(C)cc2C)c(C)c1`: the outcome was inactive.

Regarding `CCOC(=O)C(Cl)Cc1cc(-n2nc(C)n(C(F)F)c2=O)c(F)cc1Cl` (stereo not given), the outcome was inactive.

The values above are taken from PubChem BioAssay AID2283166 (EPA ToxCast).
